Several values for one entry are separate records, joined by “and”; a condition that tells them apart may be missing. Equal entries are not always repeated. Where a structure was tested more than once in an assay, its records may differ in their call. Activity calls are given as the source filed them. The calls were made as follows: active = hit-call score of the fitted dose curve at least 0.9, where 1 is the maximum; inactive = score below 0.9.
How the values were obtained:
[1] = APR_HepG2_MitoMembPot_72hr: Apredica 72-hour HepG2 Assay for Mitochondrial Membrane Potential (AID 2282917); conditions: imaging, actives raise or lower the signal
Summary of the method: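 Membrane potential read by MitoTracker Red CMXRos (250 nM, 30 min, pre-fixation) fluorescence imaging of HepG2 after 72 hr exposure. Ten concentrations, 0.39–200 uM, duplicate wells, 0.5% DMSO; fitted in both directions against DMSO baseline.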

[2] = APR_HepG2_MitoticArrest_72hr: Apredica 72-hour HepG2 Assay for Mitotic Arrest (AID 2282918); conditions: high-content imaging, actives raise or lower the signal
Summary of the method: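 HepG2 cells treated 72 h at 0.39–200 uM, 0.5% DMSO final; formaldehyde-fixed, stained with Hoechst 33342 and phospho-histone H3 antibody, imaged by high-content fluorescence; bidirectional fit versus DMSO.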

[3] = APR_HepG2_MicrotubuleCSK_72hr: Apredica 72-hour HepG2 Assay for Microtubule CSK Stabilty (AID 2282919); conditions: HepG2 microtubule cytoskeleton, high-content imaging, actives raise or lower the signal
Summary of the method: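 High-content imaging of alpha-tubulin staining in fixed HepG2 cells after 72 hr treatment with ten concentrations from 0.39 to 200 uM (0.5% DMSO). Fitting was bidirectional against DMSO; taxol served as positive control.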

[4] = APR_HepG2_P-H2AX_24hr: Apredica 24-hour HepG2 Assay for H2AX Phosphorylation (AID 2282920); conditions: high-content imaging, actives raise or lower the signal
Summary of the method: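 HepG2 cells dosed 24 h at 0.39–200 uM (10 points, duplicate, 0.5% DMSO final). Formaldehyde-fixed and permeabilized, then immunostained for phospho-H2A.x with Hoechst. Fluorescence quantified by high-content imaging, fitted bidirectionally versus DMSO.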

[5] = APR_HepG2_StressKinase_24hr: Apredica 24-hour HepG2 Assay for Stress Kinase (AID 2282922); conditions: HepG2 stress kinase (phospho-c-Jun) imaging, actives raise or lower the signal
Summary of the method: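 High-content imaging of phospho-c-Jun immunofluorescence in fixed, permeabilized HepG2 cells after 24 h dosing. Ten concentrations, 0.39 to 200 uM, run in duplicate at 0.5% v/v DMSO; gain or loss of signal versus DMSO.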

[6] = APR_HepG2_p53Act_72hr: Apredica 72-hour HepG2 Assay for p53 Activation (AID 2282923); conditions: high-content imaging, actives raise or lower the signal;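 also: average cellular p53 protein immunofluorescence intensity in HepG2 cells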
Summary of the method: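 After 72 h with compound (ten points, 0.39 to 200 uM, final DMSO 0.5% v/v), fixed HepG2 cells were labelled with sheep anti-p53 and Hoechst 33342 and imaged; gain or loss versus DMSO scored.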

[7] = APR_HepG2_MitoMass_72hr: Apredica 72-hour HepG2 Assay for Mitochondrial Mass (AID 2282924); conditions: high-content imaging, actives raise or lower the signal;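 also: MitoTracker Red CMXRos stain intensity per cell imaged as mitochondrial mass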
Summary of the method: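 Readout is imaged MitoTracker Red (250 nM, 30 min, pre-fixation) signal, fitted bidirectionally against DMSO baseline. Human HepG2 liver cells received compound 0.39–200 uM in duplicate for 72 hr, final DMSO 0.5%.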

[8] = APR_HepG2_NuclearSize_72hr: Apredica 72-hour HepG2 Assay for Nuclear Size (AID 2282925); conditions: high-content imaging, actives raise or lower the signal
Summary of the method: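 Nuclear size was read by high-content imaging of Hoechst 33342 stain after formaldehyde fixation. Compounds ran 72 h on HepG2 at 0.39 to 200 uM, with final DMSO 0.5% v/v. Curves fitted both directions relative to DMSO control.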

[9] = ATG_CRE_CIS: Attagene CIS-FACTORIAL HepG2 Assay for human cAMP Responsive Element (CRE) binding protein 3 (AID 2282926); conditions: HepG2 CRE cis-reporter, Attagene multiplexed mRNA; actives raise or lower the signal
Summary of the method: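 Induced reporter mRNA from a CRE cis element, measured in HepG2 among many multiplexed units at 24 h. Detection used RT-PCR plus capillary electrophoresis of fluorescent fragments; DMSO served as negative control.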

[10] = biological target: CCAAT/enhancer-binding protein beta (Homo sapiens) (UniProt P17676); test: ATG_C_EBP_CIS: Attagene CIS-FACTORIAL HepG2 Assay for human CCAAT/Enhancer Binding Protein (C/EBP) beta (AID 2282927); conditions: HepG2 Attagene cis-factorial transcription factor reporter; actives raise or lower the signal
CCAAT/enhancer-binding protein beta (Homo sapiens), sequence (P17676 whole entry, looked up): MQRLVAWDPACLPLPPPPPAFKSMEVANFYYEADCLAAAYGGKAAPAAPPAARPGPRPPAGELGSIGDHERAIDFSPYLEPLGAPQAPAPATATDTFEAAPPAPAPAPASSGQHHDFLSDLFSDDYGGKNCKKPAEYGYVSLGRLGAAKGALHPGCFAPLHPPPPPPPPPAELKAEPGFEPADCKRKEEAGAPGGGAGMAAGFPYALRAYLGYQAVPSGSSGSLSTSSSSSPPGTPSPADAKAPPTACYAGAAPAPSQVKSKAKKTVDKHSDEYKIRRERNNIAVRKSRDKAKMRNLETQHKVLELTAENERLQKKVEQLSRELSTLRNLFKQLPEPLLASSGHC
Summary of the method: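 Endogenous transcription factor activity in human liver HepG2 cells is inferred from induction of a CEBPB-linked reporter mRNA. Exposure lasts 24 h; activity is fitted in both directions relative to DMSO.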

[11] = ATG_CMV_CIS: Attagene CIS-FACTORIAL HepG2 Assay for human CMV (Internal Marker) (AID 2282928); conditions: HepG2 CMV promoter reporter, transcription factor profiling; actives raise or lower the signal;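 also: endpoint acts as a background internal control marker rather than a target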
Summary of the method: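 Bidirectional fits against DMSO are applied to reporter mRNA, read by RT-PCR with capillary electrophoresis, from HepG2 cells exposed 24 h. The endpoint serves as an internal CMV background marker within the cis-factorial reporter panel.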

[12] = ATG_DR4_LXR_CIS: Attagene CIS-FACTORIAL HepG2 Assay for human Liver X Receptor (LXR), DR4 submotif (AID 2282929); conditions: HepG2 Attagene DR4 cis-reporter, mRNA transcription; actives raise or lower the signal
Summary of the method: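 Endogenous factor activity at a DR4 cis-element is read as reporter mRNA in transiently transfected HepG2 cells. Exposure lasts 24 h; transcripts are amplified, fluorescently labelled and sized by capillary electrophoresis, with DMSO as baseline.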

[13] = biological target: Aryl hydrocarbon receptor (Homo sapiens) (UniProt P35869); test: ATG_Ahr_CIS: Attagene CIS-FACTORIAL HepG2 Assay for human Aryl Hydrocarbon Receptor (Ahr) (AID 2282930); conditions: HepG2 AhR cis-factorial reporter transcription; actives raise or lower the signal
Aryl hydrocarbon receptor (Homo sapiens), sequence (P35869 whole entry, looked up): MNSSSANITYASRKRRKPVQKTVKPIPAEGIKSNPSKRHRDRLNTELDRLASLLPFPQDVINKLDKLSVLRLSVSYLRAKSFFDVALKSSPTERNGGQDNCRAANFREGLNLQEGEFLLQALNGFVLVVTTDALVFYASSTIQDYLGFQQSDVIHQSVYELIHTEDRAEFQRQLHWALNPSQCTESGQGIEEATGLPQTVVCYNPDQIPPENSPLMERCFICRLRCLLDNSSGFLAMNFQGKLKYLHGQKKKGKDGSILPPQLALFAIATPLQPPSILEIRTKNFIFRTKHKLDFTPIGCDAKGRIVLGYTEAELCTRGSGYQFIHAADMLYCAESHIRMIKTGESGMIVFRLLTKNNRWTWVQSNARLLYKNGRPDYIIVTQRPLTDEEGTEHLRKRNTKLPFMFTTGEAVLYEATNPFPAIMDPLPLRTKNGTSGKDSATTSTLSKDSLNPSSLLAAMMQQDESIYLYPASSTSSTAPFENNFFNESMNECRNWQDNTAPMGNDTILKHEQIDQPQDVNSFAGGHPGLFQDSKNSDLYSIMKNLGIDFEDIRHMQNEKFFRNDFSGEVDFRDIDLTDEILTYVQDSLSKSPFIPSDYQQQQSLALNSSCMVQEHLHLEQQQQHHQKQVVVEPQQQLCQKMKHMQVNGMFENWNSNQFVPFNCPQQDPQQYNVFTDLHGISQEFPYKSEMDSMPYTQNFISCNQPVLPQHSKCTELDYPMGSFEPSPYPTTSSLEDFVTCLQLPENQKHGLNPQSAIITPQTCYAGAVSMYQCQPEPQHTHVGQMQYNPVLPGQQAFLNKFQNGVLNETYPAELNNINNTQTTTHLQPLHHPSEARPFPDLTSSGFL
Summary of the method: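 Transient MRTU transfection of HepG2 → 24 h compound exposure → total RNA, oligo(dT) RT → PCR, 6-FAM extension, HpaI cut → CE fluorescence. DMSO = baseline; bidirectional curve fit.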

[14] = ATG_AP_1_CIS: Attagene CIS-FACTORIAL HepG2 Assay for human Activator Protein 1 (AP-1) (AID 2282931); conditions: HepG2 Attagene cis-factorial AP-1 reporter mRNA; actives raise or lower the signal
Summary of the method: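 Fluorescence of labelled PCR fragments separated by capillary electrophoresis gives reporter mRNA levels. HepG2 with transfected cis-regulated reporter units, 24 h exposure; DMSO serves as baseline for bidirectional curve fits.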

[15] = ATG_AP_2_CIS: Attagene CIS-FACTORIAL HepG2 Assay for human Activator Protein 2 (AP-2) (AID 2282932); conditions: HepG2 AP-2 cis-reporter, Attagene transcription factor profiling; actives raise or lower the signal
Summary of the method: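 Endogenous transcription factor activity is reported through transfected multiplex reporter constructs in HepG2, after 24 h of compound exposure. Transcripts were quantified by RT-PCR and capillary electrophoresis of fluorescent fragments. Bidirectional fit against DMSO.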

[16] = ATG_BRE_CIS: Attagene CIS-FACTORIAL HepG2 Assay for human Bone Morphogenetic Protein (BMP) Response Element (BRE) (AID 2282933); conditions: HepG2 BMP response element reporter, Attagene transcription factor profiling; actives raise or lower the signal
Summary of the method: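 Read-out: reporter mRNA induction quantified by RT-PCR and capillary electrophoresis after 24 h chemical exposure of transfected HepG2 cells. Endogenous factor activity on the BMP response element; gain or loss fitted against DMSO baseline.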

[17] = biological target: Retinoic acid receptor alpha (Homo sapiens) (UniProt P10276); test: ATG_DR5_RAR_CIS: Attagene CIS-FACTORIAL HepG2 Assay for human Retinoic Acid Receptor Alpha (RARE), DR5 submotif (AID 2282934); conditions: HepG2 Attagene cis-factorial RARE DR5 reporter, mRNA; actives raise or lower the signal;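 as to AC50: reporter responds to endogenous RAR alpha beta and gamma in HepG2 not RARA alone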
Retinoic acid receptor alpha (Homo sapiens), sequence (P10276 whole entry, looked up): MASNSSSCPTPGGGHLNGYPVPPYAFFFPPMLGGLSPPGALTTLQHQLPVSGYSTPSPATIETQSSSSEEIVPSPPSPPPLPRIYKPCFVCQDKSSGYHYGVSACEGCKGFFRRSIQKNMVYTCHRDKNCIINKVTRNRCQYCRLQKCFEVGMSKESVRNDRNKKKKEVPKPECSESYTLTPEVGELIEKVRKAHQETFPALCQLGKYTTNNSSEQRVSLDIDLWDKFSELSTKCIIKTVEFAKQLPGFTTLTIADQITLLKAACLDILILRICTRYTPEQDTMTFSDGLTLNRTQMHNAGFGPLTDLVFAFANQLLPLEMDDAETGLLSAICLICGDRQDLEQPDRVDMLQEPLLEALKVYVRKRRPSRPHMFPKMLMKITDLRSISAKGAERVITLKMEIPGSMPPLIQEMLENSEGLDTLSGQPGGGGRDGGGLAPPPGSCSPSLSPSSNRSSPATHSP
Summary of the method: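 Transient MRTU transfection of HepG2; 24 h compound treatment; TriZol RNA, oligo(dT) RT, PCR, FAM labelling, capillary electrophoresis. Bidirectional fit vs DMSO. Endogenous TF activity at DR5 RARE.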

[18] = biological target: Transcription factor E2F1 (Homo sapiens) (UniProt Q01094); test: ATG_E2F_CIS: Attagene CIS-FACTORIAL HepG2 Assay for human E2F Transcription Factor 1 (AID 2282935); conditions: HepG2 Attagene cis-reporter, E2F reporter RNA transcripts; actives raise or lower the signal
Transcription factor E2F1 (Homo sapiens), sequence (Q01094 whole entry, looked up): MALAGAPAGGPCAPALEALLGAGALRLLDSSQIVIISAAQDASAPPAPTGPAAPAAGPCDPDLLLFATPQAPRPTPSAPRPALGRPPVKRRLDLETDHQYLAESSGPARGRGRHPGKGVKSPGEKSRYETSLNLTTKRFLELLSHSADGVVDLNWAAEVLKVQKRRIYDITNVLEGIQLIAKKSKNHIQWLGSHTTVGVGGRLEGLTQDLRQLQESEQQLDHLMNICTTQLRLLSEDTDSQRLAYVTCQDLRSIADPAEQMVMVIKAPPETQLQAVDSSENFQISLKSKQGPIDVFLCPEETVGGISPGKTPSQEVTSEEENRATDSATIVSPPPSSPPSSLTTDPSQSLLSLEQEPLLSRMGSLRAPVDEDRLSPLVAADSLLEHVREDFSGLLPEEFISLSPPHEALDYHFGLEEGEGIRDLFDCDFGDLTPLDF
Summary of the method: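 Gain or loss of reporter transcript, fitted against DMSO, reflects E2F1-driven transcription. Transiently transfected HepG2 dosed 24 h before RNA isolation. Quantified by fluorescent RT-PCR products separated by capillary electrophoresis.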

[19] = APR_HepG2_StressKinase_72hr: Apredica 72-hour HepG2 Assay for Stress Kinase (AID 2282921); conditions: HepG2 stress kinase (phospho-c-Jun) imaging, actives raise or lower the signal
Summary of the method: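 Stress kinase signal is phospho-c-Jun immunofluorescence (1:500 primary, Cy3 secondary) in fixed, permeabilized human HepG2 cells imaged at 20x. Exposure lasted 72 hr over ten concentrations from 0.39 to 200 uM, 0.5% DMSO, in duplicate. Bidirectional fit versus DMSO.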

Measured: AC50

c1cc2ccc3cccc4ccc(c1)c2c34
inactive: [1] | [2] | [3] | [4] | [5] | [6] | [7] | [9] | [10] | [11] | [12] | [14] | [15] | [16] | [18]
active: [8] 113 µM | [13] 68.7 µM | [17] 7.9 µM

Clc1ccc(C(Cl)(Cl)Cl)cc1
inactive: [1] | [2] | [3] | [4] | [5] | [6] | [7] | [8] | [9] | [10] | [11] | [12] | [13] | [14] | [15] | [16] | [17] | [18]

C1CC2OC2CC1C1CO1 (configuration not stated)
inactive: [1] | [2] | [3] | [4] | [5] | [6] | [7] | [8] | [9] | [10] | [11] | [12] | [14] | [15] | [16] | [17] | [18]

OCC(O)CO
inactive: [9] | [10] | [11] | [12] | [14] | [15] | [16] | [17] | [18]

CCC(C)(c1ccc(O)cc1)c1ccc(O)cc1
active: [4] 104 µM | [9] 53.2 µM | [11] 56.5 µM and 56.1 µM and 23.2 µM | [12] 47.5 µM [middle of 4 runs] | [13] 58.9 µM | [14] 59.3 µM and 33.4 µM and 15.6 µM
inactive: [5] | [6] | [8] | [9] | [10] | [11] | [13] | [14] | [15] | [16] | [18]

CCCCCCOC(=O)c1ccccc1C(=O)OCCCCCC
inactive: [1] | [2] | [4] | [5] | [6] | [7] | [8] | [9] | [10] | [11] | [12] | [13] | [15] | [16] | [17] | [18]
active: [3] 102 µM | [14] 45.3 µM

CCOC(=O)C(O)(c1ccc(Cl)cc1)c1ccc(Cl)cc1
inactive: [1] | [3] | [5] | [7] | [9] | [10] | [11] | [14] | [15] | [16] | [17] | [18]
active: [2] 48.5 µM | [4] 77.5 µM | [6] 49.4 µM | [8] 105 µM | [12] 8.72 µM

Nn1cnnc1
inactive: [1] | [2] | [3] | [4] | [19] | [5] | [6] | [7] | [8] | [9] | [10] | [11] | [12] | [13] | [14] | [15] | [16] | [17] | [18]

CCCN(CCC)N=O
inactive: [1] | [2] | [3] | [4] | [5] | [6] | [7] | [8] | [9] | [10] | [11] | [12] | [14] | [15] | [16] | [17] | [18]

CCNc1nc(NC(C)C)nc(SC)n1
inactive: [2] | [3] | [4] | [19] | [5] | [7] | [8] | [9] | [10] | [11] | [12] | [13] | [14] | [15] | [16] | [18]
active: [1] 59.6 µM
